This is part of a sample that, as a whole, favours compounds with a hit. Of some 83,000 tested, about 20% had one in any assay.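 96-well plates, one dose, 48 hours. Percent growth reported; active if below 10.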 A number with no mark means an inactive call. Calls of active or inactive are those of the source.
Key:
Experiment in all cases: NCI-60 one-dose screen, 48 h (100 = growth as untreated, 0 = no growth, -100 = all killed)
Conditions in all cases: 10 µM unless noted
[1] = tested on: HCT-15 colon
[2] = tested on: HT29 colon
[3] = tested on: SNB-75 CNS
[4] = tested on: SNB-19 CNS
[5] = tested on: U251 CNS
[6] = tested on: PC-3 prostate
[7] = tested on: SK-MEL-5 melanoma
[8] = tested on: UACC-62 melanoma
[9] = tested on: LOX IMVI melanoma
[10] = tested on: SK-MEL-28 melanoma

Compound	growth [1]	growth [2]	growth [3]	growth [4]	growth [5]	growth [6]	growth [7]	growth [8]	growth [9]	growth [10]
O=C(NCc1ccc(Cl)cc1Cl)C1CCC(=O)N1c1cccs1 (stereo not given)	96.5%	89.9%	77.6%	99.9%	89.4%	87.4%	102%	80.7%	89.1%	93.4%
O=C(/C=C/c1cn(-c2ccccc2)nc1-c1ccc(Cl)cc1)c1ccc(F)cc1	58.8%	77%	74.6%	76.1%	76.6%	67.6%	86%	59%	68.7%	106%
CCn1c(SCC(=O)N/N=C(\C)c2ccc(Cl)cc2)nc2c1c(=O)n(C)c(=O)n2C	104%	103%	79.6%	99.2%	104%	97.5%	99.3%	95.2%	94.6%	111%
COc1ccc(F)cc1/C=C/C(=O)/C=C(/C=C/c1cc(F)ccc1OC)OB(F)F	9.21% (active)	18%	83.7%	72.4%	14%	29%	53.6%	14.8%	3.94% (active)	48.1%
NC(=O)C(=O)c1ccccc1NC=O	105%	101%	77.2%	99.9%	96.3%	90.1%	103%	92.1%	93.1%	101%
COCCNC(=O)Nc1ccc2nc(-c3cccs3)c(-c3cccs3)nc2c1	90.9%	87.8%	81.6%	95.5%	96.7%	79.2%	89.5%	85.1%	82.8%	96.7%
CCCc1c(OC(=O)c2ccccc2)nc2[nH]c(=O)sc2c1C	98.3%	104%	88.9%	96%	97.7%	97.2%	98%	88.8%	98.3%	104%
COC(=O)C1Cc2ccccc2CN1C(=O)c1ccc2c(c1)Cc1ccccc1-2 (stereo not given)	22.4% [50 µM]	23.1% [50 µM]	60.8% [50 µM]	43.7% [50 µM]	32.3% [50 µM]	21.2% [50 µM]	-39.9% [50 µM] (active)	33.3% [50 µM]	35.8% [50 µM]	47.8% [50 µM]
COc1ccc(/C=N/C2=C(C#N)C(c3ccccc3)c3ccc4ccccc4c3O2)cc1 (stereo not given)	15.8%	6.29% (active)	15.5%	24.6%	18.5%	8.18% (active)	16.3%	15.8%	29.5%	41.4%
O=C(CSc1nnc(-c2cnccn2)n1-c1ccccc1)c1ccc(Cl)cc1	97.5%	94.7%	110%	101%	93.7%	87.8%	99.7%	84.9%	108%	103%
NS(=O)(=O)c1ccccc1NC(=O)Nc1nc2ccccc2s1	100%	98.2%	86.9%	98%	99.1%	97.8%	99.8%	101%	91.8%	103%
C=C1CC[C@@H]2[C@](C)(COC(C)=O)[C@H](OC(C)=O)CC[C@@]2(C)[C@@H]1CC(Nc1ccc(S(=O)(=O)Nc2ncccn2)cc1)C1=CCOC1=O (stereo not given in full)	-51.4% (active)	-48.6% (active)	25.6%	36.7%	-19% (active)	15.1%	24.1%	3.93% (active)	-79.8% (active)	-17.7% (active)
Cc1ccc(C(=O)c2ccc(CC(=O)N/N=C/c3ccccc3O)n2C)cc1	43.5%	101%	59.6%	79.3%	76.2%	86.8%	87.4%	87.2%	58%	84.3%
Cc1ccc(C[P+](c2ccccc2)(c2ccccc2)c2ccccc2)cc1	82.5%	2.44% (active)	-3.92% (active)	19.9%	7.54% (active)	4.25% (active)	-66.3% (active)	6.79% (active)	15.4%	9.82% (active)
Cc1cc(C)c2c(c1)N(C)c1ncnc(-n3cnc4cc(C)ccc43)c1CC2C (stereo not given)	23.4%	0.933% (active)	29.1%	35.7%	14.6%	20.9%	8.49% (active)	30.7%	46.5%	62.9%
Cn1c(=O)cc2c3c(c(NCCCO)ccc31)C(=O)c1ccccc1-2	39.5%	23.1%	39.3%	47.3%	37.5%	45.2%	40.2%	40.4%	26.6%	71.4%
